For five molecules, composite z-score and z-score results are on record in PubChem BioAssay.

Active and inactive are the calls of the source.

A short description of experiment [1]: small molecules captured by biotinylated probe aFSTL3 – biochemical, small-molecule microarray, fluorescence 635/667, stem cell growth factor project, primary screen (AID 1064).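 Further: measures binding of the biotinylated anti-FSTL3 antibody to printed compounds.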 The settings on record: higher = more signal.
Experiment [2] is described as follows: binders from COS7 lysate, DM2A8 probe, primary screen, torsin A project, cell lysate, small-molecule microarray, fluorescence 635/667 (AID 1065). To be noted: higher = more signal, COS7 lysate expressing mutant human TOR1A.
Experiment [3] can be described thus: small molecules captured by biotinylated probe aFGF2 – biochemical, small-molecule microarray, fluorescence 635/667, stem cell growth factor project, primary screen (AID 1067).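 Further: measures binding of biotinylated aFGF2 protein to printed compounds on slides; z-score merges feature fluorescence and signal-to-noise across triplicate slides.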 The settings on record: higher = more signal.
Experiment [4] in a line: small molecules captured by biotinylated probe aFGF10 – biochemical, small-molecule microarray, fluorescence 635/667, stem cell growth factor project, primary screen (AID 1071).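 Further: score merges 667 nm spot intensity and signal to noise from triplicate slides.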 The settings on record: higher = more signal.
Experiment [5] deals with Neurogenic locus notch homolog protein 2 (Homo sapiens) (UniProt Q04721). Nature of the experiment: small molecules binding Notch2 protein – biochemical, small-molecule microarray, 635 nm fluorescence, stem cell growth factors, primary screen (AID 1073). To be noted: higher = more signal.
The target of experiment [6] is Pro-neuregulin-1, membrane-bound isoform (Homo sapiens) (UniProt Q02297). Nature of the experiment: small molecules binding neuregulin-1 protein – biochemical, small-molecule microarray, fluorescence 635/667, psychiatric disease protein project, primary screen (AID 1075).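 Further: score combines 667 nm spot fluorescence with signal to noise.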 To be noted: NRG1 binding, 635 nm fluorescence, higher = more signal.
Experiment [7] deals with Neuregulin-1 EGF-like domain. Nature of the experiment: small molecules binding NRG1 EGF domain – biochemical, small-molecule microarray, 635 nm fluorescence, primary screen (AID 1081).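 Further: binding of the protein to compounds printed on small-molecule microarray slides.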 The settings on record: higher = more signal.
A short description of experiment [8]: FRG1 expression reporter modulators in myotubes – cell-based, C2C12 myotubes, firefly/Renilla luciferase, luminescence, FRG1 inhibition for FSHD, primary screen (AID 1084). To be noted: FRG1 promoter luciferase, higher = more signal, called active from +8 up or from −8 down.
Experiment [9] is described as follows: small molecules captured by biotinylated probe aFST – biochemical, small-molecule microarray, fluorescence 635/667, stem cell growth factor project, primary screen (AID 1086).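 Further: score merges 667 nm fluorescence with signal-to-noise of each printed compound spot.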 To be noted: higher = more signal.
Experiment [10] can be described thus: binders of probe aHhip on microarray, primary screen, stem cell growth factor project, biochemical, small-molecule microarray, fluorescence 635/667 (AID 1087).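 Further: score merges spot fluorescence at 667nm with spot signal to noise ratio.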 To be noted: higher = more signal.
Experiment [11] concerns PRMT1 (protein arginine N-methyltransferase 1). Nature of the experiment: small molecules binding arginine methyltransferase PRMT1 – biochemical, small-molecule microarray, 635 nm fluorescence, primary screen (AID 1088).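 Further: binding of Prmt1 protein to compounds spotted on small-molecule microarray slides.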 To be noted: higher = more signal.
The nature of experiment [12]: growth effects on S. cerevisiae YJM789 – YJM789 clinical isolate, OD600, 24 h, basal, primary screen (AID 1089).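 Further: growth of clinical yeast isolate S. cerevisiae YJM 789 seeded 1000 cells per well; test concentration not given here.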 The settings on record: higher = more signal, called active from +8 up or from −8 down.
Experiment [13] in a line: S. pombe growth modifiers, basal conditions – strain 972, OD600, 24 h, no modulator, primary screen (AID 1090).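 Further: basal condition with compound alone and no growth modifier present; test concentration not given here.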 The settings on record: S. pombe 972 growth, higher = more signal, called active from +8 up or from −8 down.
Experiment [14] is described as follows: budding yeast growth modifiers under rapamycin – strain BY4716, OD600, 96 h, primary screen (AID 1091). Further: test concentration not given here. The settings on record: S. cerevisiae BY4716 + rapamycin, higher = more signal, called active from +8 up or from −8 down.
In experiment [15] the target is Torsin-1A-interacting protein 2 (Homo sapiens) (UniProt Q8NFQ8). Nature of the experiment: small molecules binding lysate-expressed LULL1 – cell lysate, human LULL1 lysate, 635/667 nm fluorescence, primary screen (AID 1092).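 Further: score merges per-feature 667 nm fluorescence with signal-to-noise.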 To be noted: small-molecule microarray, hLULL1 lysate binding, 635 nm fluorescence; higher = more signal.
A short description of experiment [16]: optical density change of DRC41 E. coli – strain DRC41, OD650, 24 h, E. coli filamentation project, primary screen (AID 1093).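 Further: MC1000 strain lacking acrAB efflux and sulA so SOS filamentation is blocked; test concentration not given here.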 The settings on record: E. coli DRC41 growth, higher = more signal, called active from +8 up or from −8 down.
Experiment [17] in a line: probe aLefty2 binding to arrayed compounds – biochemical, biotinylated probe, 635/667 nm fluorescence, primary screen (AID 1094).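 Further: score merges spot fluorescence near 667 nm with spot signal-to-noise ratio.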 To be noted: small-molecule microarray, higher = more signal.
The test system of experiment [18] is Noggin (protein binding on small-molecule microarray). Kind of experiment: small molecules binding Noggin protein – biochemical, 635/667 nm fluorescence, primary screen (AID 1095).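 Further: score merges 667 nm feature fluorescence with signal to noise over triplicate slides.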 To be noted: 635 nm fluorescence, higher = more signal.
Experiment [19] deals with Neurogenic locus notch homolog protein 3 (Homo sapiens) (UniProt Q9UM47). Nature of the experiment: small molecules binding NOTCH3 protein – biochemical, 635/667 nm fluorescence, primary screen (AID 1096). To be noted: small-molecule microarray, 635 nm fluorescence, higher = more signal.
The nature of experiment [20]: probe aEGFR binding to arrayed compounds – biochemical, biotinylated probe, 635/667 nm fluorescence, primary screen (AID 1097).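 Further: probe is a biotinylated anti-EGFR antibody binding compounds printed on slides; score combines fluorescence near 667 nm and signal to noise of each spot.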 To be noted: small-molecule microarray, higher = more signal.

Sequence of Neurogenic locus notch homolog protein 3 (Homo sapiens) (Q9UM47 whole entry, looked up): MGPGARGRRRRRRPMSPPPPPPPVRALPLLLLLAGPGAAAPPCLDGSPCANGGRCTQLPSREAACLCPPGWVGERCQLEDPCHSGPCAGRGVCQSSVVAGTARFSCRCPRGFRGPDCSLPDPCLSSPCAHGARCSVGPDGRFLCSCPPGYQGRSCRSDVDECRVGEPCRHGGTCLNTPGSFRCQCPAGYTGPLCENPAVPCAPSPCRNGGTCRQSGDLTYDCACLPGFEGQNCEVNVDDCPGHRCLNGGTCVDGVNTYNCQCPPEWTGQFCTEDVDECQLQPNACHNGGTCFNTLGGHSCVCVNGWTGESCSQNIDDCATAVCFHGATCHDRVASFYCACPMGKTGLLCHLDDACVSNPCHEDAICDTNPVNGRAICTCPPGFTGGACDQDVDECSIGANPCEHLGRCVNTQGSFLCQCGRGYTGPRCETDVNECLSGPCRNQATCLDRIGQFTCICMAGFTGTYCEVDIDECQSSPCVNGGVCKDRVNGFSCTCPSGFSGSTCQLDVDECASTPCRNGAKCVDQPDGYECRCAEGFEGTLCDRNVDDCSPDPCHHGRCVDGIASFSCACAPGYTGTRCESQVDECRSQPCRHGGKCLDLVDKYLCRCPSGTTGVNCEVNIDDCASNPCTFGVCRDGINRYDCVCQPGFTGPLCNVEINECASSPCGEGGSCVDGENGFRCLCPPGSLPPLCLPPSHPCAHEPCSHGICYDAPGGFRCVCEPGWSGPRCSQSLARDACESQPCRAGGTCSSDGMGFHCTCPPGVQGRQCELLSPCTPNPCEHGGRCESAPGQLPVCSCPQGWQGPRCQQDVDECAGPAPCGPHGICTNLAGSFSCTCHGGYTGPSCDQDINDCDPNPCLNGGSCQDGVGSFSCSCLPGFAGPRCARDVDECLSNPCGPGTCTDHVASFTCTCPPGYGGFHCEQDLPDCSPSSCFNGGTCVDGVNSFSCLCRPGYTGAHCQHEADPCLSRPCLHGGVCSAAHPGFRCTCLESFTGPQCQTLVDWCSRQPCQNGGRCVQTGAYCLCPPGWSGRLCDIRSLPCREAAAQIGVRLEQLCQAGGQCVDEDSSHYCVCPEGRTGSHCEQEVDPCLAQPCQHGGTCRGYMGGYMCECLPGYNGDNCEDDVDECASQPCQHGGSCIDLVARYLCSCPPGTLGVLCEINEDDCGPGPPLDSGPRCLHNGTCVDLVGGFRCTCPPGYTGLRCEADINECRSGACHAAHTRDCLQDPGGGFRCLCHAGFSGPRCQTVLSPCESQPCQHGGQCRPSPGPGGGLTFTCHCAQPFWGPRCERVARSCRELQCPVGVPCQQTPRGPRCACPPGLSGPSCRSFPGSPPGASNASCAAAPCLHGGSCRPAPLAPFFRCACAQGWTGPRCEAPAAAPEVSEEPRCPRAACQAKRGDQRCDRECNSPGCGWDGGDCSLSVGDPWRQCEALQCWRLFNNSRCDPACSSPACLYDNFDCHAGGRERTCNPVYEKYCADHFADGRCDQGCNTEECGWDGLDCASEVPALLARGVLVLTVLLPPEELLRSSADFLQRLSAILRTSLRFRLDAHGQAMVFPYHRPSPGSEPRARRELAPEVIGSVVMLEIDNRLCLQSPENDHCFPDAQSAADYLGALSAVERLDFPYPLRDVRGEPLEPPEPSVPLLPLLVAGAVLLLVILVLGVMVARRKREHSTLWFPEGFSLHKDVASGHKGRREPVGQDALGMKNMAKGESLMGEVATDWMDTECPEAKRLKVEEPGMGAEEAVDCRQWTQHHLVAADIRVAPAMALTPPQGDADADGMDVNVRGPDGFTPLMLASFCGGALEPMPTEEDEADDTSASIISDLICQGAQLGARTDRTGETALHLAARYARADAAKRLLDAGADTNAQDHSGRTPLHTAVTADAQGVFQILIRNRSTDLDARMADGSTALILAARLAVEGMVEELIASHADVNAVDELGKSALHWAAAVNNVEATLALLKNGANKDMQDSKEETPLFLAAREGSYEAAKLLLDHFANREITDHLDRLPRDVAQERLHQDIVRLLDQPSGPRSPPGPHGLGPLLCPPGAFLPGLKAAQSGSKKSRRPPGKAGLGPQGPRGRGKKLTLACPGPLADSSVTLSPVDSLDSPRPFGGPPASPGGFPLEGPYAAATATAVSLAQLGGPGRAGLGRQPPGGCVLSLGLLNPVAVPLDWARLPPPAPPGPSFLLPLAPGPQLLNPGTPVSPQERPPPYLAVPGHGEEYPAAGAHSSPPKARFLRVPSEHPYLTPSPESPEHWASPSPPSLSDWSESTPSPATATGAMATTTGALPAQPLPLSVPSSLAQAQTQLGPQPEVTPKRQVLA
Sequence of Torsin-1A-interacting protein 2 (Homo sapiens) (Q8NFQ8 whole entry, looked up): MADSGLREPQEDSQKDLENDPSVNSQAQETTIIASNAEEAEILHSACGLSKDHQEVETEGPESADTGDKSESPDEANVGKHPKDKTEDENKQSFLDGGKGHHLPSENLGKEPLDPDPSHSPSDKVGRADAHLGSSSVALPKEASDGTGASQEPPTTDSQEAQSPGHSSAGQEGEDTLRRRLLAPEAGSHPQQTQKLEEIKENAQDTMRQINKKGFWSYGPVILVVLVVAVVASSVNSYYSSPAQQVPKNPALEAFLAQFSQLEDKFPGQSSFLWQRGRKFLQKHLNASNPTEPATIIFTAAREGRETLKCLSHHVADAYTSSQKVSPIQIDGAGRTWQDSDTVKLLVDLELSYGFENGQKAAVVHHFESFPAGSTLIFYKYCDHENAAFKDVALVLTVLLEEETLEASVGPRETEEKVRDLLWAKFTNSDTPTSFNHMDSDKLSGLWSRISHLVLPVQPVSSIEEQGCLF
Sequence of Pro-neuregulin-1, membrane-bound isoform (Homo sapiens) (Q02297 whole entry, looked up, the tested form may be a part, canonical isoform): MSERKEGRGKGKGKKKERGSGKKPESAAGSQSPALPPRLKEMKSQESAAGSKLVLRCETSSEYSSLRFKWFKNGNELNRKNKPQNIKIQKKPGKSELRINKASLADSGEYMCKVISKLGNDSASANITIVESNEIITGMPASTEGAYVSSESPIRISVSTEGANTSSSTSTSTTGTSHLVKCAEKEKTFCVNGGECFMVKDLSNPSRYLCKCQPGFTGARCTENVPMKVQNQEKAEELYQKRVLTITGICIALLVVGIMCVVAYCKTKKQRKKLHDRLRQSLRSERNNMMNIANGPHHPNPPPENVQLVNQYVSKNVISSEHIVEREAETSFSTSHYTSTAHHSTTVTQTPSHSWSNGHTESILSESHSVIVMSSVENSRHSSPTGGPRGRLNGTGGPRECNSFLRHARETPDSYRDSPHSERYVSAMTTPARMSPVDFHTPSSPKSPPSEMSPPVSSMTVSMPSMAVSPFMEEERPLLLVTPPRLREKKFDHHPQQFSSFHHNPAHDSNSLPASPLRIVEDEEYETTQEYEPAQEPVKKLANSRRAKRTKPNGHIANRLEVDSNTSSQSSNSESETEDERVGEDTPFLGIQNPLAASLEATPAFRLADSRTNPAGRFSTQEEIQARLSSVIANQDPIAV

Regarding `COc1ccc([Si](C)(C)[C@H]2[C@H](CCn3cc([C@H](O)c4ccccc4)nn3)O[C@@]3(C(=O)N(Cc4cccc(N5CCC5=O)c4)c4ccccc43)[C@@H]2C)cc1`, the composite z-score in [1] was 0.386; in [2], 0.238; in experiment [3], -0.0894; in [4], 0.164; in experiment [5] it was -0.404; in [6], -0.0001. Also, the composite z-score in experiment [7] is 0.557; in experiment [9] it was -0.0509; in experiment [10], -0.191; in experiment [11] it was 0.423; in experiment [15], 0.276; in experiment [17], -0.196. Further, the composite z-score in [18] was 0.806; in [19], 0.349; in experiment [20] it was -0.167. In addition, the z-score is -1.99 (inactive) in experiment [8]; -1.89 (inactive) in experiment [12]; 0.399 (inactive) in experiment [13]; 1.82 (inactive) in [14]; 1.41 (inactive) in [16].

As to `CC(C)CNC(=O)[C@@]1(c2ccc([N+](=O)[O-])cc2)CC(=O)N(CC23CC4CC(CC(C4)C2)C3)[C@@H]1c1ccc(CO)cc1I`, the composite z-score in experiment [1] was 0.483; in experiment [2] it was 0.699; in experiment [3], -0.0226; in experiment [4], 0.26; in experiment [5], 1.34; in [6], 0.168. The composite z-score is 1.29 in experiment [7]; 0.283 in experiment [9]; -0.0994 in [10]; 1.54 in experiment [11]; 3.06 in [15]; -0.0144 in [17]. In addition, the composite z-score in [18] is 1.3; in experiment [19] it was 1.09; in experiment [20] it was -0.0088. Moreover, the z-score in experiment [8] was -1.52 (inactive); in experiment [12], 0.951 (inactive); in experiment [13], 0.864 (inactive); in experiment [14], 3.26 (inactive); in [16], -0.569 (inactive).

As for `C=CCOC(=O)[C@H]1[C@@H]2C(=O)O[C@@H](c3ccccc3)[C@@H](c3ccccc3)N2[C@@H](c2ccc(OCCOC(=O)[C@@H]3C[C@@H]4C(=O)N5CCC[C@H]5C(=O)N4[C@@H]3c3ccc(O)cc3)cc2)[C@]12C(=O)Nc1ccccc12`, the composite z-score was -0.212 in experiment [1]; 0.434 in experiment [2]; -0.108 in [3]; 0.282 in [4]; 0.356 in experiment [5]; 0.771 in experiment [6]. The composite z-score in experiment [7] is 1.28; in [9], 0.328; in experiment [10] it was -0.249; in experiment [11], 1.53; in [15] it was 2.63; in experiment [17] it was -0.0984. The composite z-score is 1.15 in experiment [18], 0.799 in experiment [19] and -0.096 in experiment [20]. The z-score in [8] is -0.105 (inactive); in experiment [12] it was 0.821 (inactive); in experiment [13], 1.64 (inactive); in experiment [14], 3.79 (inactive); in experiment [16], 0.621 (inactive).

Regarding `C=CC[C@@]1(C(=O)NCC(O)CO)N=C(c2ccc(OCCCO)cc2)O[C@@H]1c1ccccc1N=[N+]=[N-]` (stereo not given in full), the composite z-score in [1] is 0.638; in [2] it was 1.22; in experiment [3], 0.0485; in experiment [4], 0.12; in experiment [5], 0.579; in experiment [6] it was 1.71. Moreover, the composite z-score in experiment [7] was found to be 1.3; in experiment [9], 1.39; in experiment [10], 0.158; in experiment [11], 1.18; in experiment [15], 3.79; in [17], 0.208. Besides, the composite z-score in experiment [18] was found to be 0.84; in experiment [19] it was 1.04; in [20], 0.0376. Also, the z-score in experiment [8] was 3.08 (inactive); in experiment [12], -0.711 (inactive); in [13], -1.89 (inactive); in experiment [14], 0.068 (inactive); in experiment [16] it was 1.01 (inactive).

As for `CCCNC(=O)[C@@H]1c2ccccc2C(=O)N(Cc2ccccc2)[C@H]1c1ccc(CO)cc1`, the composite z-score in experiment [1] was 0.0651; in experiment [2], -0.427; in [3], -0.0861; in experiment [4], -0.533; in experiment [5] it was -0.195; in [6] it was 1.09. The composite z-score in experiment [7] was 1.11; in experiment [9] it was -0.115; in [10] it was 0.132; in [11], 0.577; in experiment [15], 2.12; in experiment [17], 0.0553. In addition, the composite z-score in experiment [18] is -0.344; in experiment [19], 0.0163; in experiment [20] it was -0.152. Besides, the z-score was -1.14 (inactive) in experiment [8]; 0.288 (inactive) in [12]; -0.45 (inactive) in [13]; 0.633 (inactive) in experiment [14]; -1.04 (inactive) in experiment [16].
